One may read the Inhibition as the relative decrease from the control value, in per cent. Lower therefore signals a response near the control.

The record followed here is ChEMBL document CHEMBL1157539, “Thousands of chemical starting points for antimalarial lead identification” (Nature, 2010).

The structures appear in SMILES notation.

Holding throughout (format): functional
In experiment [1] the test system is Plasmodium falciparum. Nature of the experiment: GSK_TCMDC: Inhibition of Plasmodium falciparum 3D7 in whole red blood cells, using parasite LDH activity as an index of growth. Test compounds present at 2uM.
In experiment [2] the test system is Plasmodium falciparum. Nature of the experiment: GSK_TCMDC: Inhibition of Plasmodium falciparum Dd2 in whole red blood cells, using parasite LDH activity as an index of growth. Test compounds present at 2uM.
For another experiment, the system named is HepG2. Kind of experiment: GSK_TCMDC: Percent inhibition of human HepG2 cell line. Test compounds present at 10uM.

As to `Cc1cccc(-c2cccc(CNc3nc(NCCc4ccc(O)cc4)nc(N4CCNCC4)n3)c2)c1.O=C(O)C(F)(F)F`, the values for the Inhibition in the experiment on Plasmodium falciparum [1], in the experiment with Plasmodium falciparum [2] and in the experiment with HepG2 were 84%, 0% and 50%, respectively.
`O=S(=O)(c1ccc(NC(S)=NN=Cc2ccccn2)cc1)N1CCCCC1`: the values for the Inhibition in the experiment with Plasmodium falciparum [1], in the experiment with Plasmodium falciparum [2] and with HepG2 were 98%, 56% and 43%, respectively.
As for `CC(C)Cc1nc(N2CCOCC2)c2nnn(Cc3ccccc3)c2n1`, the Inhibition with Plasmodium falciparum [1] was 98%; with Plasmodium falciparum [2] it was 76%; in the experiment on HepG2, 7%.
The corresponding values for `CC(=O)c1ccc(NC(=O)Nc2ccc(N(C)c3ccnc(NC4CC4)n3)cc2)cc1` are 100%, 60% and 59%.
The like results for `CCOc1c(OC)ccc2c1CCN(CCN1CCC(CNC(=O)c3ccc(-c4ccc(C#N)cc4)cc3)CC1)C2` were, in that order, 92%, 61% and 45%.
The corresponding values for `Cc1noc(C)c1-c1ccc2c(Nc3nccc4ccccc34)c(C(N)=O)cnc2c1` are 100%, 99% and 100%.
`C=CC[C@@H](C(=O)OCC)[C@@H]1[C@@H](N(CC=C)C(=O)OC(C)(C)C)CCN1C(=O)OCc1ccccc1`: the Inhibition is on record as 92% with Plasmodium falciparum [1], 68% in the experiment with Plasmodium falciparum [2] and 2% in the experiment on HepG2.
The corresponding values for `CC(C)N1CCN(C(CN2CCN(CCCOc3ccc(-c4ccccc4)cc3)CC2)c2ccc(F)cc2)CC1.Cl` (centres undefined) are 100%, 100% and 100%.
The corresponding values for `CC(=O)c1ccc2c(c1)CCN(CCC1CCC(NC(=O)c3cc4ccccc4[nH]3)CC1)CC2.Cl` (centres undefined) are 86%, 47% and 64%.
With `Cl.O=C(NCc1ccc(C(=O)N2CCC(N3CCCCC3)CC2)cc1)c1cc(-c2cccc(C(F)(F)F)c2)ccc1O`, the Inhibition with Plasmodium falciparum [1] is recorded as 100%; in the experiment on Plasmodium falciparum [2], 58%; in the experiment on HepG2, 0%.
Regarding `COc1ccccc1N1CCN(CCCCNC(=O)c2ccc(NC(=O)c3ccc4ccccc4c3)cc2)CC1`, the Inhibition with Plasmodium falciparum [1] turned out to be 97%; in the experiment with Plasmodium falciparum [2] it was 18%; in the experiment with HepG2, 16%.
The corresponding values for `FC(F)(F)c1ccc2[nH]c(-c3ccc(-c4cccc(CNCCc5ccncc5)c4)s3)nc2c1.O=C(O)C(F)(F)F` are 100%, 95% and 20%.
The corresponding values for `COc1ccc(S(=O)(=O)Nc2cc(Br)cc3c2OCCC3)cc1N1CCN(C(=O)C(Cl)(Cl)Cl)CC1` are 90%, 51% and 4%.
In the case of `COc1ccc2nccc([C@@H](O)CN3CCC(NC(=O)C(=Cc4ccc(C#N)cc4)c4ccc(-c5ccccc5)cc4)CC3)c2c1`, the values for the Inhibition in the experiment with Plasmodium falciparum [1], in the experiment with Plasmodium falciparum [2] and in the experiment on HepG2 were 100%, 84% and 5%, respectively.
The like results for `CCn1c(SCc2ccc(F)cc2)nc2sc3c(c2c1=O)CCN(C)C3` were, in that order, 95%, 81% and 2%.
In the case of `O=C(Nc1cccnc1)c1ccc(-c2cc3ccncc3cc2OC2CCNCC2)s1`, the results for the Inhibition with Plasmodium falciparum [1], with Plasmodium falciparum [2] and in the experiment on HepG2 were 97%, 12% and 0%, respectively.
The like results for `COc1ccc(NC(=O)/C=C/c2ccccc2Cl)cc1OCCN1CCC(N2CCCCC2)CC1` were, in that order, 100%, 49% and 3%.
The like results for `COc1c(C=NNc2nc(=Nc3ccccc3)[nH]c(=Nc3ccccc3)[nH]2)ccc(Br)c1O` were, in that order, 98%, 37% and 63%.
Take `Cc1noc(C)c1-c1cccc(CNCc2cccc(-c3cccc(-c4nc5cccc(C)c5[nH]4)c3)c2)c1.O=C(O)C(F)(F)F`: the Inhibition turned out to be 100% with Plasmodium falciparum [1], 66% in the experiment with Plasmodium falciparum [2] and 15% in the experiment on HepG2.
The like results for `CCn1c(-c2nc(-c3ccc4c(c3)OCO4)cnc2N)nc2cnccc21` were, in that order, 100%, 98% and 94%.
On to `O=C(Nc1ccc(OC2CCN(Cc3ccc(F)cc3)C2)c(Cl)c1)c1ccccc1.O=C(O)C(F)(F)F` (centres undefined), for which the results for the Inhibition in the experiment with Plasmodium falciparum [1], with Plasmodium falciparum [2] and in the experiment on HepG2 were 91%, 86% and 11%, respectively.
For `CCCCCCCN1CCC(CC(=O)Nc2ccnc3ccc(OC)cc23)C(CC)C1` (centres undefined), the Inhibition with Plasmodium falciparum [1] came to 100%; in the experiment on Plasmodium falciparum [2], 75%; in the experiment on HepG2, 14%.
The corresponding values for `COc1cc2c(cc1C(F)(F)F)N(C(=O)Nc1cc(-c3ccncc3)cc(-c3cccnc3)c1)CC2` are 95%, 50% and 64%.
The corresponding values for `CC1(C)CCCN(c2ncc(-c3cccc(CNCc4ccccc4O)c3)cn2)C1` are 96%, 82% and 35%.
The corresponding values for `COc1ccc2nccc(NCC3(O)CCN(CCc4ccc5c(c4)OCCO5)CC3)c2n1.Cl` are 100%, 87% and 35%.
Take `CN(Cc1ccccc1)C(=O)c1nn(CCCN2CCC(N3CCCC3)CC2)cc1-c1ccc(Cl)c(Cl)c1`: the Inhibition was 100% in the experiment with Plasmodium falciparum [1], 66% in the experiment on Plasmodium falciparum [2] and 43% with HepG2.
The corresponding values for `CCN(CC)CCCN(C(=O)Nc1ccc(C#N)cc1)c1nc(-c2ccc(F)cc2)cs1` are 99%, 68% and 36%.
The like results for `Fc1ccc(C=NN=c2cc[nH]c3ccccc23)cc1` were, in that order, 100%, 100% and 21%.
The like results for `Cc1nn(CC(O)Cn2c3ccc(Br)cc3c3cc(Br)ccc32)c(C)c1Br` (centres undefined) were, in that order, 98%, 81% and 4%.
For `Oc1c(C(Nc2nc3ccccc3s2)c2ccccc2)ccc2cccnc12` (centres undefined), the Inhibition in the experiment with Plasmodium falciparum [1] was 95%; in the experiment on Plasmodium falciparum [2] it was 83%; in the experiment with HepG2 it was 45%.
For the compound `Clc1ccc(CNCCCCCCNCc2ccc(Cl)cc2)cc1.O=C(O)c1ccc2ccccc2c1O`, the Inhibition with Plasmodium falciparum [1] amounted to 96%; in the experiment with Plasmodium falciparum [2], 28%; in the experiment on HepG2 it was 53%.
On to `O=C(Nc1cccc(CN2CCCN(Cc3ccccc3)CC2)c1)c1ccc(-c2ccccc2)cc1.O=C(O)C(F)(F)F`, for which the Inhibition was 85% in the experiment on Plasmodium falciparum [1], 8% in the experiment on Plasmodium falciparum [2] and 45% in the experiment on HepG2.
The like results for `O=C(c1cccc(-c2noc(C(F)(F)F)n2)c1)N1CCN(c2ccncc2)CC1` were, in that order, 90%, 56% and 14%.
The corresponding values for `CC(=O)c1ccc(NC(=O)CSc2nc(-c3ccccc3Cl)ns2)cc1` are 89%, 72% and 0%.
The like results for `COc1ccc2ncc(F)c([C@H](O)CN3CCC(NCc4ccc5c(c4)NC(=O)CO5)CC3)c2c1.Cl` were, in that order, 100%, 100% and 16%.
As to `O=[N+]([O-])c1cccc(/C=N/Nc2ccnc3ccc(C(F)(F)F)cc23)c1`, the Inhibition turned out to be 96% in the experiment on Plasmodium falciparum [1], 35% with Plasmodium falciparum [2] and 0% in the experiment with HepG2.
As for `CC(C)(C)c1ccc(CNC(=O)c2cc(CNC3CCNCC3)ccc2O)cc1`, the Inhibition in the experiment with Plasmodium falciparum [1] is on record as 96%; in the experiment on Plasmodium falciparum [2], 8%; in the experiment with HepG2, 6%.
The corresponding values for `O=C(Nc1cccc(C(F)(F)F)c1)c1cccc(S(=O)(=O)NCC2CCN(CC3CCCCC3)CC2)c1.O=C(O)C(F)(F)F` are 97%, 5% and 27%.
The corresponding values for `COc1ccc2ncc(F)c(CCN3C4CCC3CC(NCc3cc5c(cn3)OCS5)C4)c2n1.Cl` (centres undefined) are 95%, 48% and 15%.
The like results for `O=C(O)C(F)(F)F.c1cc(CN2CCCCC2)cc(-c2csc(-c3nc4ccccc4[nH]3)c2)c1` were, in that order, 90%, 16% and 26%.
Consider `O=C(Nc1ccc(OC2CCN(Cc3ccsc3)C2)c(Cl)c1)c1ccco1.O=C(O)C(F)(F)F` (centres undefined), for which the figures for the Inhibition in the experiment on Plasmodium falciparum [1], in the experiment with Plasmodium falciparum [2] and with HepG2 were 93%, 96% and 0%, respectively.
The corresponding values for `CC(=O)Oc1c(C2CCN(CCCCNC(=O)c3ccc(-c4ccc(C#N)cc4)cc3)CC2)ccc2c1CCCC2` are 88%, 52% and 21%.
The corresponding values for `CN(CCN(C)C(=O)NCc1ccccc1)C(=O)NCc1ccccc1` are 100%, 0% and 2%.
The like results for `O=C(/C=C/c1ccc(Cl)c(Cl)c1)NCCCCCN1CCCN(C(=O)Nc2ccc([N+](=O)[O-])cc2)CC1` were, in that order, 97%, 28% and 32%.
For the compound `c1ccc(CN2CCC(NCc3cccc(-c4cncc5ccccc45)c3)CC2)cc1`, the Inhibition in the experiment on Plasmodium falciparum [1] is listed as 92%; in the experiment on Plasmodium falciparum [2], 11%; in the experiment with HepG2 it was 29%.
The like results for `COc1cc(C)ccc1N1CCN(CCCCNC(=O)c2ccc(NC(=O)c3ccc(Cl)cc3)cc2)CC1` were, in that order, 99%, 31% and 30%.
In the case of `COc1ccc(C=C2SC(=N)N(c3ccccc3OC)C2=O)cc1`, the figures for the Inhibition in the experiment with Plasmodium falciparum [1], in the experiment on Plasmodium falciparum [2] and in the experiment on HepG2 were 97%, 95% and 47%, respectively.
The like results for `Br.CCCCCCCNCCNc1cc(C)nc2ccccc12` were, in that order, 100%, 99% and 58%.
The corresponding values for `Cc1cccc2nc(-c3cccc(-c4ccc(CN5CCN(CCO)CC5)cc4)c3)[nH]c12.O=C(O)C(F)(F)F` are 100%, 63% and 12%.
The like results for `CN(C)CCC(O)(c1ccc(Br)cc1)c1cccnc1` (centres undefined) were, in that order, 96%, 1% and 22%.
Turning to `Cc1ccccc1Nc1nc(Nc2ccccc2)c2ccccc2n1.Cl`, the Inhibition in the experiment on Plasmodium falciparum [1] worked out at 100%; with Plasmodium falciparum [2] it was 21%; in the experiment with HepG2 it was 19%.
The like results for `CCN(CC)CCCC(C)Nc1c(-c2ccc(OC)cc2)cnc2ccccc12` (centres undefined) were, in that order, 93%, 38% and 3%.
With `Cc1cc(=O)c2cc(-c3ccc(OC(F)(F)F)cc3)ccc2[nH]1`, the Inhibition with Plasmodium falciparum [1] is listed as 96%; with Plasmodium falciparum [2], 95%; in the experiment on HepG2, 0%.
The like results for `O=C(Nc1ccc([N+](=O)[O-])cc1)c1nn(-c2ccccc2)cc1/N=C/c1cccc(O)c1` were, in that order, 98%, 37% and 10%.
The like results for `O=C(NCCCCN1CCCC2c3cccc(O)c3CCC21)c1ccc(-c2ccccc2)cc1` (centres undefined) were, in that order, 93%, 4% and 18%.
The corresponding values for `COc1ccc2nccc([C@@H](O)CN3CCC(NC(=O)/C=C/c4ccc(F)c5ccccc45)CC3)c2c1` are 100%, 75% and 37%.
Turning to `c1ccc2[nH]c(CN(Cc3nc4ccccc4[nH]3)Cc3nc4ccccc4[nH]3)nc2c1`, the Inhibition was 81% in the experiment with Plasmodium falciparum [1], 86% in the experiment on Plasmodium falciparum [2] and 39% in the experiment with HepG2.
The like results for `COCCN1CCC(N(CC2(O)CCN(c3ccc(C(F)(F)F)cc3)CC2)C(=O)Cn2c(SCc3cccc(F)c3F)cc(=O)c3ccccc32)CC1` were, in that order, 94%, 75% and 29%.
